From PubChem BioAssay (NCATS)
Records with an inconclusive call do not appear. Activity calls are given as the source filed them. Calls come from the whole dose curve; as a rule, active = well fitted cell-killing curve with a large enough effect; inconclusive = small, poorly fitted or top-dose-only effect, or effect the other way; inactive = flat fitted curve, though single readings scatter.

How the values were obtained:
Assay in all cases: Primary qHTS to identify gynecologic anti-cancer compounds using libraries of approved drugs and bioactive compounds (AID 1345084); note: nearly all actives have a fitted effect of over 55% in size
Conditions in all cases: Gynecologic cancer cell panel viability, ATPlite luminescence, 48 h; series mostly up to 57.5 µM
[1] = tested on: PA-1
In short: (§1)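 Cell viability after 48 h drug treatment, ATPlite luminescence readout; five doses.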

[2] = tested on: SKOV3
In short: as §1

[3] = tested on: Tov-21-G
In short: as §1

[4] = tested on: Tov112D
In short: as §1
% is set by controls: 0 for no effect and ±100 for the full control effect; potency is the fitted concentration of half-maximal effect.

O[C@@](Cc1ncc(CC2(C(F)(F)F)CC2)[nH]1)(c1ccc(-n2cccn2)cc1)C(F)(F)F
inactive: Potency [1] | Potency [2] | Potency [3] | Potency [4]

CC1(C)CCC2(C(=O)OC3OC(COC4OC(CO)C(O)C(O)C4O)C(O)C(O)C3O)CCC3(C)C(=CCC4C5(C)CCC(OC6OCC(O)C(O)C6O)C(C)(C)C5CCC43C)C2C1O (stereo not drawn)
inactive: activity change, negative = cytotoxicity [1] -14.1% [at 11.6 µM] | activity change, negative = cytotoxicity [2] -2.57% [at 11.6 µM] | activity change, negative = cytotoxicity [3] 0.233% [at 11.6 µM] | activity change, negative = cytotoxicity [4] -9.09% [at 11.6 µM]

Cc1nnc(-c2ccc(-c3ccc(C(=O)Nc4ccc(O)c(N5CCN(C)CC5)c4)cc3)c(C)c2)o1
inactive: Potency [1] | Potency [2] | Potency [3] | Potency [4]

COC(=O)c1ccnc(-c2cc(C(=O)Nc3ccc(C4(N)CC4)cc3)ccn2)c1
inactive: Potency [1] | Potency [2] | Potency [3] | Potency [4]

O=c1[nH]c2cccc(N3CCN(Cc4ccc(-c5ccccc5)cc4)CC3)c2o1
inactive: Potency [1] | Potency [2] | Potency [3] | Potency [4]

Cc1[nH]c2ccccc2c1CCNC(=O)c1cccs1
inactive: Potency [1] | Potency [2] | Potency [3] | Potency [4]

Cc1ccc(OC[C@H](O)[C@H](C)NC(C)C)c2c1CCC2
inactive: Potency [1] | Potency [2] | Potency [3] | Potency [4]

CCCCCCCOc1cc2c(cc1/C(C)=C/c1ccc(C(=O)O)cc1)C(C)(C)CCS2(=O)=O
inactive: Potency [1] | Potency [2] | Potency [3] | Potency [4]

COc1cc(NC(=O)c2cc(C3CC3)on2)c(OC)cc1Cl
inactive: Potency [1] | Potency [2] | Potency [3] | Potency [4]

CC(=O)OC1C(=O)C2C3OCC4=C3[C@@](C)(CC[C@@H]4O)CC[C@]2(C)[C@H]1C(C)C (stereo partly drawn)
inactive: Potency [1] | Potency [2] | Potency [3] | Potency [4]

Cc1onc(-c2ccccc2)c1C(=O)N1CCN(c2ccc([N+](=O)[O-])cc2Cl)CC1
inactive: Potency [1] | Potency [2] | Potency [3] | Potency [4]

Cc1cc(F)ccc1-c1nc(NCCN=C(N)NC#N)nc2c1ccc(=O)n2-c1c(F)cccc1F
inactive: Potency [1] | Potency [2] | Potency [3] | Potency [4]

CC#CCn1c(N2CCCC(N)C2)nc2c1c(=O)n(Cc1nc(C)c3ccccc3n1)c(=O)n2C (stereo not drawn)
inactive: Potency [1] | Potency [2] | Potency [3] | Potency [4]

CC(C)(Cc1nc(-c2ccc(O)cn2)no1)C(=O)NC1=C(C(=O)O)CCCC1
inactive: Potency [1] | Potency [2] | Potency [3] | Potency [4]

CNCCN1CCC(c2cc(CN(C)C(=O)c3cccc(Oc4ccccc4)c3)ccn2)CC1
inactive: Potency [1] | Potency [2] | Potency [3] | Potency [4]

COc1ccc([C@H](Cc2ccncc2)c2ccccc2)cc1OC1CCCC1
inactive: Potency [1] | Potency [2] | Potency [3] | Potency [4]

CO[C@@H]1[C@H](O)CCC2(CO2)[C@H]1[C@@]1(C)O[C@@H]1CC=C(C)C (stereo partly drawn)
inactive: Potency [1] | Potency [2] | Potency [3] | Potency [4]

O=C1c2ccc(Nc3ccc(F)cc3F)cc2CCc2ccc(OCC(O)CO)cc21 (stereo not drawn)
inactive: Potency [1] | Potency [2] | Potency [3] | Potency [4]

Clc1ncoc1-c1c[nH]c2ccccc12
inactive: Potency [1] | Potency [2] | Potency [3] | Potency [4]

Cc1c(Cl)cccc1S(=O)(=O)Nc1nc(NCCc2ccccc2)nc2c1CN(Cc1ccccc1)CC2
inactive: Potency [1] | Potency [2] | Potency [3] | Potency [4]

N[C@@H]1c2cccnc2[C@H](OC(=O)N2CCC(n3c(=O)[nH]c4ncccc43)CC2)CC[C@H]1c1cccc(F)c1F
inactive: Potency [1] | Potency [2] | Potency [3] | Potency [4]

O=C1COc2nccc(-c3ccccc3F)c2CN1Cc1cc(C(F)(F)F)cc(C(F)(F)F)c1
inactive: Potency [1] | Potency [2] | Potency [3] | Potency [4]

CC(=O)O[C@@H]1C2=C(O)C(=O)[C@](C)(OC(C)=O)C(=O)C2=CO[C@@]12O[C@@H](C)CC[C@H]2OC(C)=O
inactive: Potency [1] | Potency [2] | Potency [3] | Potency [4]

C/C=C(\C)C(=O)O[C@@H]1[C@@H](C)[C@]2(O)[C@@H]3C=C(C)C(=O)[C@H]3CC(CO)=C[C@H]2C2C(C)(C)[C@@]21OC(=O)C(C)CC (stereo partly drawn)
inactive: Potency [1] | Potency [2] | Potency [3] | Potency [4]

O=C(NCCN1CCC(n2c(=O)[nH]c3ccccc32)CC1)c1cc2cc(F)ccc2[nH]1
inactive: Potency [1] | Potency [2] | Potency [3] | Potency [4]

O=C(O)c1cccc(-c2ccc(-c3cn(C(=O)N4CCCCC4Cc4ccccc4)nn3)cc2)c1 (stereo not drawn)
inactive: Potency [1] | Potency [2] | Potency [3] | Potency [4]

COc1ccc2[nH]c(=O)c3c(c2c1)OC(C)(C)C=C3
inactive: Potency [1] | Potency [2] | Potency [3] | Potency [4]

CCC(CC)C(=O)OC12C(OC(=O)C(C)C)C(C)C3(O)C(C=C(CO)CC4(O)C(=O)C(C)=CC43)C1C2(C)C (stereo not drawn)
inactive: Potency [1] | Potency [2] | Potency [3] | Potency [4]

Cn1nc(-c2ccc(C(F)(F)F)cc2)nc2c(=O)n(C)c(=O)nc1-2
active: Potency [1] 5.01 µM | Potency [2] 17.8 µM | Potency [3] 12.6 µM | Potency [4] 7.94 µM

O=C(/C=C/c1ccccc1O)O[C@@H]1O[C@H](CO)[C@@H](O)[C@H](O)[C@H]1O
inactive: Potency [1] | Potency [2] | Potency [3] | Potency [4]

COc1cc(N(C)CCN(C)C)c(N)cc1Nc1nccc(-c2cn(C)c3ccccc23)n1
inactive: Potency [1] | Potency [2] | Potency [3] | Potency [4]

COc1ccccc1C(=O)Nc1cccc(NC(=O)c2cccc(C)c2)c1
inactive: Potency [1] | Potency [2] | Potency [3] | Potency [4]

CC1(C)CC[C@]23CO[C@@]4(CCC5[C@@]6(C)CC[C@H](O[C@@H]7OC[C@H](O[C@@H]8O[C@H](CO)[C@@H](O)[C@H](O)[C@H]8O[C@@H]8OC[C@@H](O)[C@H](O)[C@H]8O)[C@H](O)[C@H]7O)[C@@](C)(CO)C6CC[C@@]5(C)[C@]4(C)CC2=O)[C@@H]3C1 (stereo partly drawn)
inactive: activity change, negative = cytotoxicity [1] 10.3% [at 11.6 µM] | activity change, negative = cytotoxicity [2] -7.83% [at 11.6 µM] | activity change, negative = cytotoxicity [3] -3.45% [at 11.6 µM] | activity change, negative = cytotoxicity [4] 1.26% [at 11.6 µM]

COc1cc2nc(N3CCN(C(=O)COc4c(OC)cccc4C(C)C)CC3)nc(N)c2cc1OC
inactive: Potency [1] | Potency [2] | Potency [3] | Potency [4]

CCOC(=O)N1c2ccc(C(F)(F)F)cc2C(N(Cc2cc(C(F)(F)F)cc(C(F)(F)F)c2)C(=O)OC)CC1CC (stereo not drawn)
inactive: Potency [1] | Potency [2] | Potency [3] | Potency [4]

COc1cc(C2OC(c3ccc(OC)c(OC)c3)C(C)C2C)ccc1O (stereo not drawn)
inactive: Potency [1] | Potency [2] | Potency [3] | Potency [4]

COc1ccc([C@H]2Cc3cccc(O)c3C(=O)O2)cc1OC
inactive: Potency [1] | Potency [2] | Potency [3] | Potency [4]

COc1ccccc1OCCNCC(O)CCOc1cccc2[nH]c3ccccc3c12 (stereo not drawn)
inactive: Potency [1] | Potency [2] | Potency [3] | Potency [4]

Cn1ncnc1[C@@H]1c2n[nH]c(=O)c3cc(F)cc(c23)N[C@H]1c1ccc(F)cc1
inactive: Potency [1] | Potency [2] | Potency [3] | Potency [4]

C[C@H]1CC[C@@]2(OC1)O[C@H]1CC3[C@@H]4CC[C@@H]5C[C@@H](O[C@@H]6O[C@H](CO)[C@@H](O[C@@H]7O[C@H](CO[C@@H]8OC[C@@H](O)[C@H](O)[C@H]8O)[C@@H](O[C@@H]8O[C@H](CO)[C@H](O)[C@H](O)[C@H]8O)[C@H](O)[C@H]7O)[C@H](O)[C@H]6O)CC[C@]5(C)C4CC[C@]3(C)[C@H]1[C@@H]2C (stereo partly drawn)
inactive: activity change, negative = cytotoxicity [1] -0.202% [at 11.6 µM] | activity change, negative = cytotoxicity [2] 11% [at 11.6 µM] | activity change, negative = cytotoxicity [3] -1.12% [at 11.6 µM] | activity change, negative = cytotoxicity [4] 3.54% [at 11.6 µM]

Cc1cc(C)c(-n2cc(C)c3c(Cl)nc(C)nc32)c(C)c1
inactive: Potency [1] | Potency [2] | Potency [3] | Potency [4]

COC(=O)C[C@H]1C(C)(C)[C@H](OC(=O)c2ccccc2)C2CC3=C4CC(=O)O[C@@H](c5ccoc5)[C@]4(C)CCC3[C@@]1(C)C2=O (stereo partly drawn)
inactive: Potency [1] | Potency [2] | Potency [3] | Potency [4]

CCC(C)/C=C(C)/C=C/C1=CC2=C(Cl)C(=O)C(C)(OC(C)=O)C(=O)C2(O)C(OC)O1 (stereo not drawn)
inactive: Potency [1] | Potency [2] | Potency [3] | Potency [4]

CC(=O)OC/C(=C/C(=O)O)CC[C@@H]1C(C=O)=CC[C@@H]2C(C)(C)CCC[C@@]12C
inactive: Potency [1] | Potency [2] | Potency [3] | Potency [4]

Cc1ccc(N2CCN(S(=O)(=O)N3CCCCC3)CC2)c(C)c1
inactive: Potency [1] | Potency [2] | Potency [3] | Potency [4]

CCOc1ccc(-n2c([C@@H](C)N(Cc3cccnc3)C(=O)Cc3ccc(OC(F)(F)F)cc3)nc3ncccc3c2=O)cc1
inactive: Potency [1] | Potency [2] | Potency [3] | Potency [4]

C[C@]12CC[C@@H]3c4ccc(O)c(O)c4CC[C@H]3[C@@H]1CCC2=O
inactive: Potency [1] | Potency [2] | Potency [3] | Potency [4]

CN1CCN(C2=Nc3ccccc3Nc3ccc(Cl)cc32)CC1
inactive: Potency [1] | Potency [2] | Potency [3] | Potency [4]

OC1CCC(Nc2nc(-c3ccccc3)nc3[nH]ccc23)CC1 (stereo not drawn)
inactive: Potency [1] | Potency [2] | Potency [3] | Potency [4]

O=C(Nc1ccccc1Br)NC1CCN(c2ccc(C(F)(F)F)cn2)C1 (stereo not drawn)
inactive: Potency [1] | Potency [2] | Potency [3] | Potency [4]

O=C([C@@H]1CCCN(c2ccc3[nH]c(C4(n5cc(Cl)cn5)CC4)nc3n2)C1)N1CCCC1
inactive: Potency [1] | Potency [2] | Potency [3] | Potency [4]

CCC(CC)Nc1nc(C)c(-c2ccc(OC(F)(F)F)cc2OC)nc1OC
inactive: Potency [1] | Potency [2] | Potency [3] | Potency [4]
